Data taken from PubChem BioAssay (NCI).
About 83,000 compounds went through this panel and 20% of them were active in at least one assay; those are over-represented in the sample as a whole.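 Step 1: grow cells in 96-well plates. Step 2: add test compound at a single concentration. Step 3: incubate 48 h. Step 4: record percent growth.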 Unmarked numbers belong to inactive results. Activity calls are given as the source filed them. The calls were made as follows: active = growth percent below 10; inactive = the rest.

How the values were obtained:
Test in all cases: NCI-60 one-dose screen, 48 h (100 = growth as untreated, 0 = no growth, -100 = all killed)
Details in all cases: 10 µM unless noted
NCI-H23 lung = tested on: NCI-H23 lung
NCI-H226 lung = tested on: NCI-H226 lung
NCI-H322M lung = tested on: NCI-H322M lung
HOP-62 NSCLC = tested on: HOP-62 NSCLC
NCI-H460 lung = tested on: NCI-H460 lung
HOP-92 NSCLC = tested on: HOP-92 NSCLC
NCI-H522 lung = tested on: NCI-H522 lung
A549/ATCC NSCLC = tested on: A549/ATCC NSCLC
786-0 renal = tested on: 786-0 renal
COLO 205 colon = tested on: COLO 205 colon
DU-145 prostate = tested on: DU-145 prostate
K-562 leukemia = tested on: K-562 leukemia
MALME-3M melanoma = tested on: MALME-3M melanoma
MDA-MB-231 breast = tested on: MDA-MB-231 breast
RXF 393 renal = tested on: RXF 393 renal
SF-268 CNS = tested on: SF-268 CNS
SF-295 CNS = tested on: SF-295 CNS
SF-539 CNS = tested on: SF-539 CNS
UACC-257 melanoma = tested on: UACC-257 melanoma
M14 melanoma = tested on: M14 melanoma

Row | Compound | growth (NCI-H23 lung) | growth (NCI-H226 lung) | growth (NCI-H322M lung) | growth (HOP-62 NSCLC) | growth (NCI-H460 lung) | growth (HOP-92 NSCLC) | growth (NCI-H522 lung) | growth (A549/ATCC NSCLC) | growth (786-0 renal) | growth (COLO 205 colon) | growth (DU-145 prostate) | growth (K-562 leukemia) | growth (MALME-3M melanoma) | growth (MDA-MB-231 breast) | growth (RXF 393 renal) | growth (SF-268 CNS) | growth (SF-295 CNS) | growth (SF-539 CNS) | growth (UACC-257 melanoma) | growth (M14 melanoma)
1 | CCN(CC)CCCCNc1c2ccc(Cl)cc2nc2ccc(OC)cc12 | -42.8% (active) | -53.7% (active) | -30.4% (active) | 2.75% (active) | -23.8% (active) | -30.7% (active) | -37.4% (active) | 9.02% (active) | -16.6% (active) | -52% (active) | -2.29% (active) | -19% (active) | -65.6% (active) | -52.4% (active) | -61% (active) | -23.1% (active) | -58.7% (active) | -83% (active) | -37.1% (active) | -71.3% (active)
2 | C#Cc1cccc(NC(=O)c2ccccc2NC(=O)CCl)c1 | 64.4% [8.25 µM] | 50.1% [8.25 µM] | 99.3% [8.25 µM] | 75.8% [8.25 µM] | 98.3% [8.25 µM] | 77.4% [8.25 µM] | 10.6% [8.25 µM] | 92.7% [8.25 µM] | 87.5% [8.25 µM] | 114% [8.25 µM] | 96.2% [8.25 µM] | 68.2% [8.25 µM] | 105% [8.25 µM] | 111% [8.25 µM] | 96.7% [8.25 µM] | 68% [8.25 µM] | 103% [8.25 µM] | 93.4% [8.25 µM] | 98.4% [8.25 µM] | 83.3% [8.25 µM]
3 | Cn1cc(-c2nonc2-c2c[nH]c3ccc(F)cc23)c2cccnc21 | 80.7% | 57.3% | 88.1% | 78.9% | 93.9% | 70.6% | 70.2% | 80.4% | 98.1% | 96.5% | 96% | 58% | 93.4% | 78.4% | 72.8% | 78.3% | 78.9% | 88.7% | 89.9% | 90.3%
4 | CCCCn1c(-c2ccc(C(=O)O/N=C(\N)c3ccc4ccccc4c3)cc2)nc(-c2ccccc2)c1-c1ccccc1 | 65% | 61.7% | 80.8% | 91.5% | 26.3% | 77.6% | 71.7% | 42% | 77.8% | 90.8% | 65.3% | 11.9% | 93.4% | 70% | 58.2% | 48.9% | 81% | 81.3% | 98.3% | 82.6%
5 | Cc1cc(N2CCOCC2)nc(NCc2cc(Nc3ccnc4cc(Cl)ccc34)ccc2F)n1 | -32.9% (active) | 16.1% | -27.6% (active) | -63% (active) | -65.7% (active) | -30.8% (active) | -61% (active) | -49.4% (active) | -93.7% (active) | -70.9% (active) | -57.6% (active) | -4.96% (active) | -73.7% (active) | -78.3% (active) | -92.4% (active) | -52.5% (active) | -84.4% (active) | -80.4% (active) | -68.3% (active) | -83.7% (active)
6 | Oc1ccccc1-c1nnc(CNc2ccc(Cl)cc2)o1 | 34.8% | 30.1% | 32% | 25.7% | 7.25% (active) | 52.5% | 25.9% | 20.9% | 36.7% | 14.8% | 35.5% | 13.1% | 44% | 46.9% | 37% | 27.4% | 40.6% | 26.7% | 12.4% | 10.8%
7 | COc1ccc(/C=C/c2nc3ccccc3nc2/C=C/c2ccc(OC)cc2)cc1 | 93.5% | 90.2% | 103% | 104% | 100% | 92.3% | 94% | 93.9% | 88.8% | 97.4% | 105% | 101% | 109% | 111% | 80.3% | 99.5% | 102% | 89.8% | 106% | 93%
8 | CSc1ccc(-c2n[nH]nc2-c2cc3ccccc3s2)cc1 | 61.5% | 86% | 73.9% | 39.2% | 21% | 70.3% | 8.98% (active) | 35% | 54.7% | 77.8% | 74.3% | 15.1% | 69.4% | 41.5% | 75.5% | 54.3% | 49.9% | 50.2% | 58.4% | 16%
9 | COc1cccc(-c2nn(C(C)(C)C)cc2-c2ccnc(NCCCNS(=O)(=O)c3ccc(C)cc3)c2)c1 | 105% | 101% | 106% | 100% | 103% | 114% | 99% | 103% | 103% | 121% | 107% | 101% | 101% | 112% | 109% | 105% | 103% | 115% | 111% | 105%
10 | O=C1c2cccc3cccc(c23)C(=O)N1CCCCN1CCN(CCCCOc2ccc(-c3nc4ccc(N5CCOCC5)cc4[nH]3)cc2)CC1 | 79.2% | 90.9% | 94.8% | 98.3% | 75% | -29.5% (active) | 70.4% | 39.6% | 80.6% | 93.9% | 77.2% | 57.1% | 86.5% | 91.6% | 24.1% | 68.6% | 74.7% | 106% | 96.6% | 98.4%
11 | COc1ccc(-c2nc3ccc(-c4nc5ccc(N6CCN(c7ccncc7)CC6)cc5[nH]4)cc3[nH]2)cc1OC | 36.9% | 46% | 81.2% | 61% | 83.5% | 57.8% | -58% (active) | 80.7% | 76.4% | 13.3% | 42.7% | 29.5% | -25% (active) | 63% | 85.1% | 38.4% | 49.8% | 42.5% | 11.6% | 13.6%
12 | Nc1ccc(S(=O)(=O)O)c2ccc(N=Nc3ccc(N=Nc4ccc(S(=O)(=O)O)cc4)c4ccccc34)c(O)c12 | 98% | 92.1% | 94.7% | 112% | 101% | 102% | 89.4% | 99.8% | 102% | 105% | 110% | 106% | 97.6% | 94.7% | 109% | 101% | 114% | 123% | 109% | 99.8%
13 | c1ccc(CCNc2ncnc3[nH]ncc23)cc1 | 94.4% | 89.4% | 112% | 89.7% | 117% | 55.4% | 85.5% | 92.4% | 96.4% | 114% | 109% | 94.6% | 114% | 93.2% | 93.2% | 109% | 102% | 116% | 96.5% | 104%
14 | CN(C)S(=O)(=O)c1ccc(S(=O)(=O)Nc2cccc(Cl)c2N2CCCCC2)cc1 | 84.1% | 82.9% | 98.7% | 87.9% | 93.6% | 72.4% | 68.7% | 66.9% | 87.9% | 106% | 89.1% | 55.6% | 106% | 66.6% | 88% | 89.5% | 78.1% | 94% | 74.1% | -35.4% (active)
15 | O=C1c2cc3c(cc2-c2c1c1ccc(F)cc1c(=O)n2C[C@H](O)[C@@H](O)[C@H](O)CO)OCO3 | -31.9% (active) | -17.4% (active) | 13% | -7.29% (active) | 3.2% (active) | 6.56% (active) | -22.1% (active) | -33.7% (active) | 4.19% (active) | -31.1% (active) | 2.47% (active) | 9.69% (active) | -54.6% (active) | 11.1% | -47.1% (active) | 11.2% | -0.994% (active) | -44.6% (active) | -44.3% (active) | -14% (active)
